# From the supplement of paper PMC12819154, “High-throughput peptide-centric local stability assay extends protein–ligand identification to membrane proteins, tissues and bacteria” (Nature Structural & Molecular Biology, 2025)
# Compound: CN[C@@H]1C[C@H]2O[C@@](C)([C@@H]1OC)n1c3ccccc3c3c4c(c5c6ccccc6n2c5c31)C(=O)NC4 [staurosporine]
# Test: log2 fold change of tryptic peptide abundance, ligand vs vehicle (limited proteolysis) (log2 ratio); higher = more trypsin-susceptible (destabilized)
# Conditions: ligand concentration: 20 uM; sample: K562 cleared lysate; digestion: 4 min, 22 C (HT-PELSA RT4min, Orbitrap Astral)
# Chain of UniProt Q8IVT5 (Q8IVT5 whole entry): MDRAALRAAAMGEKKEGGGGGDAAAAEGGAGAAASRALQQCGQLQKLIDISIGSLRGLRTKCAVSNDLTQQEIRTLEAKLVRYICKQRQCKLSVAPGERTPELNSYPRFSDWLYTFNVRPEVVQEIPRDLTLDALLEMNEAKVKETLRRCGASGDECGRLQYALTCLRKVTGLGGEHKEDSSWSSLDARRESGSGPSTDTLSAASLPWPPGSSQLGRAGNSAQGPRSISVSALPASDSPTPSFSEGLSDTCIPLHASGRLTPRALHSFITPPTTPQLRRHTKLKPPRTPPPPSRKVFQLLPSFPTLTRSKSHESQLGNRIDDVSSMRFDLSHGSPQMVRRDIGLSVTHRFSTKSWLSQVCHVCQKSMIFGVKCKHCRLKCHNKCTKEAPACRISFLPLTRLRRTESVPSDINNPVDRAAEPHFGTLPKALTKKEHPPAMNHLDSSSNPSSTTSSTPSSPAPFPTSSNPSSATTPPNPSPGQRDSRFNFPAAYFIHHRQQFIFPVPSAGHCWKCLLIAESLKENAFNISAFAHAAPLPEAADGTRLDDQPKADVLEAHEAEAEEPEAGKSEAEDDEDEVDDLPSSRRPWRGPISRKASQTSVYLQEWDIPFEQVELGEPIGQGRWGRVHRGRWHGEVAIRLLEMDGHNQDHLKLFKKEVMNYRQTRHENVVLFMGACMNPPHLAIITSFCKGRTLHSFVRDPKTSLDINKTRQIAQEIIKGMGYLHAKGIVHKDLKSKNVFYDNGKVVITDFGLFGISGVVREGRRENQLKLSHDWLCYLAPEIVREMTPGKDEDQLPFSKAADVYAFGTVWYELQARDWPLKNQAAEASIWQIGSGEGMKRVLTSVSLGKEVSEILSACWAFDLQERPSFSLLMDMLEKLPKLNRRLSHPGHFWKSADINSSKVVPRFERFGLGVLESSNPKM
# Chain of UniProt O75494 (O75494 whole entry): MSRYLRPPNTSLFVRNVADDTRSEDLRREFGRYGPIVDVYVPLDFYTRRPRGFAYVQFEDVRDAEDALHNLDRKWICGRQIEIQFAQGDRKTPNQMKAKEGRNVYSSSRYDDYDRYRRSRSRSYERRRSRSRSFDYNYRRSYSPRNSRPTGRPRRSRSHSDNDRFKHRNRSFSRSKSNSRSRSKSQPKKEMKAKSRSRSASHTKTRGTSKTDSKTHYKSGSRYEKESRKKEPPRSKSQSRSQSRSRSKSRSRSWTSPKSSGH
# Chain of UniProt O60331 (O60331 whole entry): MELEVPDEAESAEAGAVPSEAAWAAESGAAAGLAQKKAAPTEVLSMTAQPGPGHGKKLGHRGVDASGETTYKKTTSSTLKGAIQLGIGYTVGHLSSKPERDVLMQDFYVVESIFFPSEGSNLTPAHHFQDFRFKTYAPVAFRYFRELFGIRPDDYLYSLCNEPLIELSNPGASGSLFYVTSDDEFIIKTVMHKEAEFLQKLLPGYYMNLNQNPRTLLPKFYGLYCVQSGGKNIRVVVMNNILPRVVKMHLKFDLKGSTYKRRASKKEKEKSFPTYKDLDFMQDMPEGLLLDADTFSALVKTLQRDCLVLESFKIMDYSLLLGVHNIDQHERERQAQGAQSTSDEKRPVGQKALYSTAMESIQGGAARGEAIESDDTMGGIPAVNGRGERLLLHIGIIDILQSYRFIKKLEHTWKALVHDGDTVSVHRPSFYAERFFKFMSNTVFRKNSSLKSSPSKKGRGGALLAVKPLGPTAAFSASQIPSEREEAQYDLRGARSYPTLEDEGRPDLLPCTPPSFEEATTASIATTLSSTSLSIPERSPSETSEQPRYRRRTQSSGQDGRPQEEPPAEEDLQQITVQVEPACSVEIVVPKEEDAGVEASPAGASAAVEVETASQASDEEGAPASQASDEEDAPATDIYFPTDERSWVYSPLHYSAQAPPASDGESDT
# Chain of UniProt Q9Y2K2 (Q9Y2K2 whole entry, looked up): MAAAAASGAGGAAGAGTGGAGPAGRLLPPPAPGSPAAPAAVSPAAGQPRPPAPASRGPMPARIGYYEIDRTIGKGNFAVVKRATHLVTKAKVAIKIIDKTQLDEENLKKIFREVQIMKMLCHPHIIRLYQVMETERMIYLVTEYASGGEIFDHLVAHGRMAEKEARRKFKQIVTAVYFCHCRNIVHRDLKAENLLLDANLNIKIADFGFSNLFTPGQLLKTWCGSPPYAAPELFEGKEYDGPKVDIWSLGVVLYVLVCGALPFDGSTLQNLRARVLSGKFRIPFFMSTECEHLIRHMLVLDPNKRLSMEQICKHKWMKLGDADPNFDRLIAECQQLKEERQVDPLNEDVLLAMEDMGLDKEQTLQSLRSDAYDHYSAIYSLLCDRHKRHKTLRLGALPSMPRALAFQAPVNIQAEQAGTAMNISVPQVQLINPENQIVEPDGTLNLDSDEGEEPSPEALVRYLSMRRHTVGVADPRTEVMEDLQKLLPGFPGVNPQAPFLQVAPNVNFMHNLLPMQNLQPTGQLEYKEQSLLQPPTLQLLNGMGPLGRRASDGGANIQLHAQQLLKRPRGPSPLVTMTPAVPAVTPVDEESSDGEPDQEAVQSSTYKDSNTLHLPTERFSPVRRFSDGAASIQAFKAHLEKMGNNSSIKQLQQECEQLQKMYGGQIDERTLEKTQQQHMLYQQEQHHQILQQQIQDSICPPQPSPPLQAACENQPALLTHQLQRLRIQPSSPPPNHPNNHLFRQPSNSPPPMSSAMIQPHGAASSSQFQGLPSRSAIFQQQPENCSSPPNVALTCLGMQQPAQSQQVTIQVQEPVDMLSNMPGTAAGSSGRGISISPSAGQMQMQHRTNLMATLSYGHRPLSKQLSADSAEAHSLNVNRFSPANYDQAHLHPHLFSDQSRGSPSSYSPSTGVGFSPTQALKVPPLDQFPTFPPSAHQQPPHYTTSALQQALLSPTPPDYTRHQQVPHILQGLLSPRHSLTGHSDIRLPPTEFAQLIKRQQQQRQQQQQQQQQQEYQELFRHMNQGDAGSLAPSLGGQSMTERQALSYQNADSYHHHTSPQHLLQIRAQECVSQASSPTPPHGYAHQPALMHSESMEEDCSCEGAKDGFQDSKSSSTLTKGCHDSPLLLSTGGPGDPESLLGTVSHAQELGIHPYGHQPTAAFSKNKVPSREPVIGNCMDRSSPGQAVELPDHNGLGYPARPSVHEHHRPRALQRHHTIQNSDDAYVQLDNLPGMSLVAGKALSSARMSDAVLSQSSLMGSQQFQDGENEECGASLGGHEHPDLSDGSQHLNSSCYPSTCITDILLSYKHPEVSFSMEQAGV
# Chain of UniProt Q9Y2W1 (Q9Y2W1 whole entry): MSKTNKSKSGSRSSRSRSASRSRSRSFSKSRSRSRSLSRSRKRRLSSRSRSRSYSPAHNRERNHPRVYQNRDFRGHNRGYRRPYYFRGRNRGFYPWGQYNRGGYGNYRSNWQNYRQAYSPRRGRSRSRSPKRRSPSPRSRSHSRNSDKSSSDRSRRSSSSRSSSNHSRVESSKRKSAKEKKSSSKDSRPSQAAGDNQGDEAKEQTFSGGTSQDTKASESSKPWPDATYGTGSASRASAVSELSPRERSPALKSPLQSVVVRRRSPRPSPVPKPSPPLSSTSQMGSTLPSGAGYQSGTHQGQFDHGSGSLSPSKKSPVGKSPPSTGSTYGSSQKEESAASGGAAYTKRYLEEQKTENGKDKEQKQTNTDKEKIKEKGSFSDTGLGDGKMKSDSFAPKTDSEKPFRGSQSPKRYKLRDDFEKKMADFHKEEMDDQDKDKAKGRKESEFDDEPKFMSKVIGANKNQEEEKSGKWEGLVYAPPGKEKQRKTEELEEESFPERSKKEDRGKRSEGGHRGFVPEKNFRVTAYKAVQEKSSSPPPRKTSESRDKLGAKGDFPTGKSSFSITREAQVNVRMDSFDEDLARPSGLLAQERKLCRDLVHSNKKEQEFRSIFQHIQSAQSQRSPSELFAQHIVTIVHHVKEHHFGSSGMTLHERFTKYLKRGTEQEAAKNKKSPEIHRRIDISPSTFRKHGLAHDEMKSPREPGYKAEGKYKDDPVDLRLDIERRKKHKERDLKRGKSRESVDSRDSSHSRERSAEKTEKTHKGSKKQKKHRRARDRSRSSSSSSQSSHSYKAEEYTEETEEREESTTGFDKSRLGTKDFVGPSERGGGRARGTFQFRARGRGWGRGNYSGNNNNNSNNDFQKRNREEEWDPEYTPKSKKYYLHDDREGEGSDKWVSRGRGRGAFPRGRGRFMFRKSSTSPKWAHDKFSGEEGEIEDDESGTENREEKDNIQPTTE
# Chain of UniProt P02100 (P02100 whole entry): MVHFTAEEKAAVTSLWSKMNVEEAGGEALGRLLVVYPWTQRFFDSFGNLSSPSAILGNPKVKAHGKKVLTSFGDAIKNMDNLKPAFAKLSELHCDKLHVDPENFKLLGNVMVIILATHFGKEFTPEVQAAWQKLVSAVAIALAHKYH
# Chain of UniProt Q9UJV9 (Q9UJV9 whole entry): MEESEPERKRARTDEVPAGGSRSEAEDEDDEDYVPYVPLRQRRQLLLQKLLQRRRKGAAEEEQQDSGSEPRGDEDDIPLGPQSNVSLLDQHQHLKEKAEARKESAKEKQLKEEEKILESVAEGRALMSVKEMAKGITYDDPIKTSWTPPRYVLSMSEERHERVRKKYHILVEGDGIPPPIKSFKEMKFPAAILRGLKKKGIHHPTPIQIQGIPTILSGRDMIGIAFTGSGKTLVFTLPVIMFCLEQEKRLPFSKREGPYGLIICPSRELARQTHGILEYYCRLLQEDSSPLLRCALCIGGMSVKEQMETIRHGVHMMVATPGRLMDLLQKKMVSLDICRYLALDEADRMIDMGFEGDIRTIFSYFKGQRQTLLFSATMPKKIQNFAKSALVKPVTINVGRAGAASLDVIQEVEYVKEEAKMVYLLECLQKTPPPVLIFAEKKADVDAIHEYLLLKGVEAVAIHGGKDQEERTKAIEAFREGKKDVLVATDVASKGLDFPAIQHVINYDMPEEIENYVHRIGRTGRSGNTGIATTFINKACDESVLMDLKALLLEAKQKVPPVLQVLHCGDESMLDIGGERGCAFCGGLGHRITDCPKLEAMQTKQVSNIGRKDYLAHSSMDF
row,Target,log2 fold change
1,"UniProt Q9Y2K2 (peptide sequence: IGYYEIDR, peptide start residue: 63)",-3.15
2,"THRAP3 (peptide sequence: SYSPAHNR, peptide start residue: 53) (UniProt Q9Y2W1)",2.27
3,"KSR1 (peptide sequence: LSHDWLCYLAPEIVR, peptide start residue: 771) (UniProt Q8IVT5)",-0.299
4,"AK2 (peptide sequence: NLETPLCK, peptide start residue: 86) (UniProt P54819)",0.399
5,"UniProt O75494 (peptide sequence: SFDYNYR, peptide start residue: 133)",0.608
6,"HBE1 (peptide sequence: MNVEEAGGEALGR, peptide start residue: 19) (UniProt P02100)",0.28
7,"DDX41 (peptide sequence: TDEVPAGGSR, peptide start residue: 13) (UniProt Q9UJV9)",0.553
8,"PIP5K1C (peptide sequence: DCLVLESFK, peptide start residue: 305) (UniProt O60331)",-0.54
9,"RPL5 (peptide sequence: GAVDGGLSIPHSTK, peptide start residue: 165) (UniProt P46777)",0.307
